From PubChem BioAssay (NCATS)
Records with an inconclusive call do not appear. The source made the active and inactive calls. Unless noted, calls come from the whole dose curve.

Tests used:
[1] = molecular target: Peroxisome proliferator-activated receptor delta (Homo sapiens) (UniProt Q03181); test: qHTS assay for small molecule agonists of peroxisome proliferator-activated receptor delta signaling (AID 588534);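 note: 0% = DMSO basal wells and 100% = positive control agonist at 10 µM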
In short: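 Cells carrying a PPAR-delta beta-lactamase reporter were treated with compounds for 18 h at 37 °C in agonist mode. CCF4 fluorescence was read after 2 h; EC50 and efficacy from Hill fits.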

[2] = qHTS assay for small molecule antagonists of peroxisome proliferator-activated receptor delta signaling (AID 588535; active = well fitted inhibition curve with a large enough effect in the signal ratio, with a control signal flat, not every such curve was filed as active; the % refers to the signal ratio;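 for max response: cells co-treated with a PPAR-delta agonist as stimulator during compound exposure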); conditions: HEK293T PPARd-UAS-bla, beta-lactamase FRET ratio, 18 h; 460 nm channel
In short: (§1)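 Reporter: UAS-bla under PPAR-delta response element, HEK293T host. Medium: 2% charcoal/dextran FBS. Dosing: titration, 18 hrs, 37 C. Detection: CCF4, 2 hrs RT, 405 ex/460 and 530 em.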

[3] = molecular target: Peroxisome proliferator-activated receptor delta (Homo sapiens) (UniProt Q03181); test: as above
In short: as §1

[4] = molecular target: Vitamin D3 receptor (Homo sapiens) (UniProt P11473); test: qHTS assay for small molecule antagonists of vitamin D receptor signaling (AID 588541);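 note: receptor activated by calcitriol during compound treatment; series mostly up to about 77 µM; % is set by controls: 0 for no effect and ±100 for the full control effect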
Chain of Vitamin D3 receptor (Homo sapiens) (P11473 whole entry, looked up): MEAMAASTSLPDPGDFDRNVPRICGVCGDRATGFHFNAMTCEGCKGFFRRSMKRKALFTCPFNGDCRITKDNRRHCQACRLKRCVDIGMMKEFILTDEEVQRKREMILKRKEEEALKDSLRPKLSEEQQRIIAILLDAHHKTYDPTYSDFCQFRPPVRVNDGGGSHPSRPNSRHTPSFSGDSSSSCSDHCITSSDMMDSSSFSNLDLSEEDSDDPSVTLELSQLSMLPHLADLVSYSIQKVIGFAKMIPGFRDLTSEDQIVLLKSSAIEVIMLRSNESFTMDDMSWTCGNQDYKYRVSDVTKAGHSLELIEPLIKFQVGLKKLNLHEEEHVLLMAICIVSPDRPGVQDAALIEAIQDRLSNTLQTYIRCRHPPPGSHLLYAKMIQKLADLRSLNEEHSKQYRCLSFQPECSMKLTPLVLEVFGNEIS
In short: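 VDR-UAS-bla HEK293T cells (2000/well, 2% charcoal-stripped FBS) were treated with titrated compounds plus 1-alpha,25-dihydroxyvitamin D3 (50 nM or 3 nM final) for 16 h at 37 C. CCF4 beta-lactamase fluorescence was read; Hill fits gave IC50.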

[5] = molecular target: Vitamin D3 receptor (Homo sapiens) (UniProt P11473); test: qHTS assay for small molecule agonists of vitamin D receptor signaling (AID 588543);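 note: 0% = DMSO basal and 100% = reference agonist control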
In short: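 GeneBLAzer VDR-UAS-bla HEK293T cells in 2% charcoal-stripped FBS medium were dosed with compound titrations for 16 h at 37 °C; CCF4 β-lactamase readout (405 nm ex, 460/530 nm em). EC50 and efficacy from Hill fits, normalized to 50 nM calcitriol (100%) and DMSO (0%).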

[6] = molecular target: Retinoic acid receptor RXR-alpha (Homo sapiens) (UniProt P19793); test: qHTS assay for small molecule agonists of retinoid X receptor alpha signaling (AID 588544);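 note: 0% = DMSO basal wells and 100% = reference agonist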
Chain of Retinoic acid receptor RXR-alpha (Homo sapiens) (P19793 whole entry, looked up): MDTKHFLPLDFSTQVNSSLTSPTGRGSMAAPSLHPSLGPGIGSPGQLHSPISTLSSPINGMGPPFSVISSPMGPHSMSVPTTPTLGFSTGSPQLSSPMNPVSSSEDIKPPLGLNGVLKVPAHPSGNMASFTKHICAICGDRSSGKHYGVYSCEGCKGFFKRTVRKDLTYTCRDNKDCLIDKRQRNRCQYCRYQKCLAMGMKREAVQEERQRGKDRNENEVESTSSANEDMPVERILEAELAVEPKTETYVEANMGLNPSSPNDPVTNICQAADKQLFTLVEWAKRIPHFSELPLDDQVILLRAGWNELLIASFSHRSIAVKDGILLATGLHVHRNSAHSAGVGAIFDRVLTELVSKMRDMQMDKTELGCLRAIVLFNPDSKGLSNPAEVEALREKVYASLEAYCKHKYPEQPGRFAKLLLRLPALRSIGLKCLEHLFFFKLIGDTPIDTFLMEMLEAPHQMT

[7] = molecular target: Thyroid hormone receptor beta (Homo sapiens) (UniProt P10828); test: qHTS assay for small molecule agonists of thyroid hormone receptor beta signaling (AID 588545);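 note: 0% = DMSO only and 100% = 10 nM T3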
Chain of Thyroid hormone receptor beta (Homo sapiens) (P10828 whole entry, looked up): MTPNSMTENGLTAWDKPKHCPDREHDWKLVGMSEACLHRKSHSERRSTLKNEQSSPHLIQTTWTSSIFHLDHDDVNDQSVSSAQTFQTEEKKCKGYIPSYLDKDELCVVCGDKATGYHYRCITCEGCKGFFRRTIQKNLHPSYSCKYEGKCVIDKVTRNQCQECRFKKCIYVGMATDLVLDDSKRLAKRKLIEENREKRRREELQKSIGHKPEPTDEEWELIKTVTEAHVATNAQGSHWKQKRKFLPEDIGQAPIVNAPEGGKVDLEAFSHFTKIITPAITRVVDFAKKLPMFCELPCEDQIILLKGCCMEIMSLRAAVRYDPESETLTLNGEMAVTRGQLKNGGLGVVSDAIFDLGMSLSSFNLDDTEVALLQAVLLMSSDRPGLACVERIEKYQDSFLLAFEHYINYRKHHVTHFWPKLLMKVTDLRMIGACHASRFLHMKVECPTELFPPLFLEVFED
In short: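 TR-UAS-bla GripTite HEK 293 cells (2500/well, medium with 2% charcoal/dextran FBS) were treated in agonist mode for 18 h at 37 C, titrated. Beta-lactamase was read by CCF4 ratio after 2 h; normalized to 10 nM T3 (100%) and DMSO, Hill-fitted for EC50 and efficacy.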

[8] = qHTS assay for small molecule antagonists of retinoid X receptor alpha signaling (AID 588546; active = well fitted inhibition curve with a large enough effect in the signal ratio, with a control signal flat, not every such curve was filed as active; the % refers to the signal ratio;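 note: cells stimulated with 9-cis-retinoic acid as agonist; % is set by controls: 0 for no effect and ±100 for the full control effect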); conditions: HEK293T RXRa-UAS-bla, beta-lactamase ratio, antagonist mode; measured here: W530 green channel, cytotoxicity proxy
In short: (§2)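 Beta-lactamase reporter inhibition, read as CCF4 fluorescence ratio (ex 405, em 460/530 nm) after 2 h at RT. HEK293T UAS-bla cells, 2500/well, were stimulated with 9-cis-RA at 500 or 100 nM final alongside test compound for 18 h at 37 C.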

[9] = molecular target: Retinoic acid receptor RXR-alpha (Homo sapiens) (UniProt P19793); test: as above; conditions: HEK293T RXRa-UAS-bla, beta-lactamase ratio, antagonist mode
In short: as §2

[10] = qHTS assay for small molecule activators of the nuclear factor-kappa B (NF-kB) signaling pathway (AID 651749; active = well fitted activation curve with a large enough effect in the signal ratio; the % refers to the signal ratio; note: series mostly up to about 77 µM; % of control where 0% means no effect); conditions: NF-kB-bla ME-180 cells, beta-lactamase FRET ratio, 16 h; activation: stronger effect = higher value
In short: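 Screening used 2,000 ME-180 reporter cells per well exposed to pinned compound (23 nL) or DMSO; after 16 hr at 37C, beta-lactamase expression under NF-kB control was assessed through FRET.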

[11] = qHTS assay for environmental chemicals that activate the Aryl hydrocarbon Receptor (AhR) signaling pathway (AID 651777; active = well fitted curve in the direction sought with a large enough effect; an effect the other way counts as inactive or inconclusive; note: % of control where 0% means no effect; nearly all actives have a fitted effect of over 15% in size); conditions: 1A2-DRE human hepatoma cells, luciferase, 24 h; activation: stronger effect = higher value
In short: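 Measured luciferase activity, read 30 min after One-Glo addition at room temperature, from human hepatoma cells bearing a dioxin response element–CYP1A2 promoter reporter and exposed to compound for 24 hr at 37 C.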

[12] = molecular target: Peroxisome proliferator-activated receptor alpha (Homo sapiens) (UniProt Q07869); test: qHTS assay for small molecule agonists of the peroxisome proliferator-activated receptor alpha (PPARalpha) signaling pathway (AID 651778; active = well fitted curve in the direction sought with a large enough effect; an effect the other way counts as inactive or inconclusive; note: % of control where 0% means no effect); conditions: PathHunter PPARalpha complementation, chemiluminescence, 6 h; max response: stronger effect = higher value
Chain of Peroxisome proliferator-activated receptor alpha (Homo sapiens) (Q07869 whole entry, looked up): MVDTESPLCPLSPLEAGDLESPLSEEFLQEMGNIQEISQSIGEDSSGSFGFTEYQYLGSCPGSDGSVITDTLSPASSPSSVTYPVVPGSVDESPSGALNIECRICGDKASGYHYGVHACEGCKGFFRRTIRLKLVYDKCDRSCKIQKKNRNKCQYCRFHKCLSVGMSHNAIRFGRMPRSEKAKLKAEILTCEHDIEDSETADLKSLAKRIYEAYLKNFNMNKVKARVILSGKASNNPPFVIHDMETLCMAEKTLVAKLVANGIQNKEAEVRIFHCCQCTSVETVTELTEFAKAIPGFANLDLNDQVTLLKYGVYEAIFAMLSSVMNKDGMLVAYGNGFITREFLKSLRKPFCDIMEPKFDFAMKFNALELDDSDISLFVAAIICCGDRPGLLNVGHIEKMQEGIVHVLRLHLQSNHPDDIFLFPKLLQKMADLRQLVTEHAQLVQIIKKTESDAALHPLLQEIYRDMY
In short: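 Cells plated at 2,000/well and held overnight at 37 C, 5% CO2, then compound added by pin tool for 6 hr; after PathHunter detection reagent and 60 min at room temperature, chemiluminescence from enzyme complementation was read.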

[13] = qHTS assay for small molecule agonists of the antioxidant response element (ARE) signaling pathway measured by Nrf2-dependant transcriptional activity (AID 720636; active = well fitted curve in the direction sought with a large enough effect in the repeat runs; an effect the other way counts as inactive or inconclusive;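 note: HepG2 cells with an ARE-driven luciferase reporter; % of control where 0% means no effect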)
In short: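 In HepG2 cells engineered with an Nrf2-responsive luciferase gene, ARE induction was quantified as luminescence after 16 hr compound treatment at 37 C.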

[14] = qHTS assay for small molecule agonists of the antioxidant response element (ARE) signaling pathway measured by Nrf2-dependant transcriptional activity - cell viability counter screen (AID 720653; active = well fitted curve in the direction sought with a large enough effect in the repeat runs; an effect the other way counts as inactive or inconclusive; note: % is set by controls: 0 for no effect and ±100 for the full control effect); conditions: ARE-bla HepG2 viability, CellTiter-Glo ATP luminescence, 16 h; max response: stronger effect = lower value
In short: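 ARE-bla HepG2 cells (2,000/well) rested 5 hrs at 37C/5% CO2, then exposed to compounds in DMSO for 16 hrs. Viability was read in the same wells as intracellular ATP by luminescence, 30 min at room temperature after reagent addition.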

[15] = qHTS assay for cell viability of HEK293 cells (AID 743288; active = well fitted curve in the direction sought with a large enough effect; an effect the other way counts as inactive or inconclusive; note: % is set by controls: 0 for no effect and ±100 for the full control effect; nearly all actives have a fitted effect of over 50% in size); conditions: ATP luminescence (CellTiter-Glo), 18 h; max response: stronger effect = lower value
In short: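 Parental HEK293 cells were seeded at 2,000 cells/well, rested at least 5 h at 37 C, then exposed to compounds in DMSO for 18 h at 37 C. Viability was read as ATP-dependent luciferase luminescence after 30 min at room temperature.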

[16] = qHTS assay for cell viability of the p53RE-bla HCT-116 cell line (AID 743292; active = well fitted curve in the direction sought with a large enough effect; an effect the other way counts as inactive or inconclusive; note: % is set by controls: 0 for no effect and ±100 for the full control effect; nearly all actives have a fitted effect of over 55% in size)
In short: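 Intracellular ATP of p53RE-bla HCT-116 cells measured by luciferase luminescence following 16 h compound incubation at 37 C; DMSO-only wells served as vehicle controls.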

[17] = molecular target: Bile acid receptor (Homo sapiens) (UniProt Q96RI1); test: qHTS assay for small molecule antagonists of farnesoid X receptor signaling (AID 588526); note: % is set by controls: 0 for no effect and ±100 for the full control effect
Chain of Bile acid receptor (Homo sapiens) (Q96RI1 whole entry, looked up): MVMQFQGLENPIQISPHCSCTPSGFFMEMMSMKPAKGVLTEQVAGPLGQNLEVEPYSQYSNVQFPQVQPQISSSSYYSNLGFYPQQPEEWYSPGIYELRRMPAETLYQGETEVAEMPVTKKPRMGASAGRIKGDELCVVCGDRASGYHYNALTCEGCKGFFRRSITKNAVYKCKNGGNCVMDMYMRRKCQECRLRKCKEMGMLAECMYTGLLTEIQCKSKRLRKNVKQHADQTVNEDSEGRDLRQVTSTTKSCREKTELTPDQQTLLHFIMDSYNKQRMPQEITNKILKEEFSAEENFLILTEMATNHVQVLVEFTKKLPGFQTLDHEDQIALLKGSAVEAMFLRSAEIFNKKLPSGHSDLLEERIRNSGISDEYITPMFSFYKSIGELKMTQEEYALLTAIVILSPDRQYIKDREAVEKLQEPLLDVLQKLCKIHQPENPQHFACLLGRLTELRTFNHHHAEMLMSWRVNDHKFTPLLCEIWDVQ
In short: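 Concentration-response titrations were fitted to the Hill equation for half-maximal inhibition and maximal response, with data normalised to 50 uM chenodeoxycholic acid and DMSO control wells. Cells: FXR-UAS-bla HEK293T, dialyzed FBS.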

[18] = molecular target: Bile acid receptor (Homo sapiens) (UniProt Q96RI1); test: qHTS assay for small molecule agonists of farnesoid X receptor signaling (AID 588527); conditions: HEK293T FXR-UAS-bla, beta-lactamase ratio, 16 h; activation: stronger effect = higher value;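 note: series mostly up to about 77 µM; 0% = vehicle basal and 100% = reference agonist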
In short: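 FXR-UAS-bla HEK293T, 10% dialyzed FBS; cpds up to 92 uM titration, 16 h 37 C; CCF4 dye 2 h RT; fluorescence. Normalized to chenodeoxycholic acid 100 uM (100%) and DMSO (0%); Hill fit gives EC50, efficacy.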

[19] = qHTS assay for small molecule activators of the p53 signaling pathway (AID 651743; active = well fitted activation curve with a large enough effect in the signal ratio, not every such curve was filed as active; the % refers to the signal ratio; note: series mostly up to about 92 µM; % of control where 0% means no effect); conditions: HCT-116 p53RE-bla, beta-lactamase FRET ratio, 16 h; activation: stronger effect = higher value
In short: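 Cell-based beta-lactamase reporter (p53 response elements, HCT-116 background). After a 5-hour preincubation, cells received compound for 16 hours at 37 C; substrate development ran 2 hours at room temperature.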

[20] = molecular target: Nuclear receptor subfamily 1 group I member 2 (Rattus norvegicus) (UniProt Q9R1A7); test: qHTS assay for small molecule activators of the rat pregnane X receptor (rPXR) signaling pathway (AID 651751; call rule not given here; note: 0% is about no effect); conditions: rPXR reporter cells, luciferase (One-Glo), 24 h
Chain of Nuclear receptor subfamily 1 group I member 2 (Rattus norvegicus) (Q9R1A7 whole entry, looked up): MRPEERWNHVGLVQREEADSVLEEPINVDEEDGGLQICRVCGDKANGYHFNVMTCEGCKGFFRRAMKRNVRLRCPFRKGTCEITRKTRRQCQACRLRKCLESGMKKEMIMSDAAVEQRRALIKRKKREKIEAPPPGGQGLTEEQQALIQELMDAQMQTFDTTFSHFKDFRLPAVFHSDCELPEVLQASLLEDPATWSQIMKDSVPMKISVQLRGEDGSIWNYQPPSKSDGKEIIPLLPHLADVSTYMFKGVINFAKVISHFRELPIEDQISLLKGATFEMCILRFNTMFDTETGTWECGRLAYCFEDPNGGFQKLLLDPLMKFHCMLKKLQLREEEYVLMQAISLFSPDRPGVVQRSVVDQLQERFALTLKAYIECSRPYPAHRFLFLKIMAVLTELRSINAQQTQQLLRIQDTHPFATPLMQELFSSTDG

Chain of Peroxisome proliferator-activated receptor delta (Homo sapiens) (Q03181 whole entry, looked up): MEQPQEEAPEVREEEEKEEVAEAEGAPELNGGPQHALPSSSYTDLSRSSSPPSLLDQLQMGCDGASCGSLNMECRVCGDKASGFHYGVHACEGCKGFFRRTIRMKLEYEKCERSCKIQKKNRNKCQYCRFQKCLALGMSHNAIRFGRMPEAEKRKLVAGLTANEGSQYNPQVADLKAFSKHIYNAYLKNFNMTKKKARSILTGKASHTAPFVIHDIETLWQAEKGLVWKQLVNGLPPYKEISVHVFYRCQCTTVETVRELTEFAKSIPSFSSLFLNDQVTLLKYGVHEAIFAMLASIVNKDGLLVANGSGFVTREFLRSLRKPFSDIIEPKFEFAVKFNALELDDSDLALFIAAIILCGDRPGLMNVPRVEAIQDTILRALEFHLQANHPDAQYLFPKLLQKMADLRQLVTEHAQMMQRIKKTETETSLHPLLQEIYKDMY

| SMILES | outcome [1] | max response [2] [%] | Potency [3] | Potency [4] | outcome [5] | Potency [6] | Potency [7] | max response [8] [%] | max response [9] | activation [10] | activation [11] | max response [12] | Potency [13] | max response [14] | max response [15] | Potency [16] | Potency [17] | activation [18] | activation [19] | max response [20] |
| --- | --- | --- | --- | --- | --- | --- | --- | --- | --- | --- | --- | --- | --- | --- | --- | --- | --- | --- | --- | --- |
| Cc1ccccc1CO[C@@H]1C[C@@]2(C(C)C)CC[C@]1(C)O2 | inactive | 49.2 | inactive | inactive | inactive | inactive | inactive | 0.789 | -22.7% (inactive) | -3.81% (inactive) | 0.466% (inactive) | 5.16% (inactive) | inactive | 1.88% (inactive) | -20.5% (inactive) | inactive |  |  |  |  |
| CCCCC(O)(Cn1cncn1)c1ccc(Cl)cc1Cl (configuration not stated) |  | -34 | inactive |  | inactive |  |  | -3.36 | -17.2% (inactive) | 0.388% (inactive) | 2.7% (inactive) | 9.57% (inactive) | inactive | -0.171% (inactive) | -16.7% (inactive) | inactive | inactive | -2.88% (inactive) | -5.41% (inactive) |  |
| CCCCOC(=O)c1ccccc1C(=O)O | inactive | 23.7 | inactive |  |  | inactive | inactive | 2.69 | 13.7% (inactive) | 1.8% (inactive) | -4.01% (inactive) | 0.528% (inactive) | inactive | 18.5% (inactive) |  |  | inactive | -1.61% (inactive) | -2.82% (inactive) | -8.39% (inactive) |
